Beta apoptosis: inhibitors of cytokine-induced beta cell apoptosis, primary screen, luminescence. AID 435005, 2010. 0.8% of 300,000 active. protection from apoptosis, % (concentration not given with the values). INS-1E cytokine-induced death, ATP luminescence, 48 h; percent of positive-control rescue, neutral wells zero;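 active = Every replicate reaches about 75%, or at least half do and their mean reaches it too, limit read from the data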;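 also: 0% = cytokine-treated negative control wells and 100% = positive control rescue; higher means more ATP so stronger rescue from cytokine killing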
PAX8 reporter: inhibitors of PAX8-driven TPO luciferase reporter, primary screen, RMG-I cells, single concentration; SteadyGlo, 24 h; inhibition, % at 12.6 µM; 1.2% of 360,000 active; AID 652154, 2013;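 active = mean replicate inhibition at least 60% with every replicate also reaching 60%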;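 also: luciferase light reporting Pax8 driven TPO promoter activity; plate controls were median of neutral control wells for no effect and mitoxantrone controls for full effect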
CSC inhib: cancer stem cell viability inhibitors, primary screen, luminescence. cancer stem cell-like cells viability. inhibition, % at 7.5 µM. 1.1% of 300,000 active. AID 2717, 2010; in the data active = inhibition above about 75%; tested in HMLE shEcad cells
Mdm2-MdmX inh: inhibitors of human Mdm2-MdmX association, primary screen, cell-based, luminescence, split luciferase, SaOS-2, uHTS | SaOS-2 split-luciferase Mdm2/MdmX complementation | Protein Mdm4 (Homo sapiens) + E3 ubiquitin-protein ligase Mdm2 (Homo sapiens), … | inhibition, % at 8 µM | AID 485346, 2010 | 3% of 330,000 active;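 active = inhibition of at least 50% at 8 µM in the primary screen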
Gli-Sufu antag: Gli-Sufu pathway antagonists, primary screen, luciferase luminescence, Sufu-KO-LIGHT cells, uHTS; Sufu-KO-LIGHT fibroblasts, Gli luciferase reporter luminescence; inhibition, % at 5 µM; 0.74% of 340,000 active;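 active = inhibition above about 55%, limit read from the data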;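 also: 0% = DMSO-treated cells and 100% = wells with medium but no cells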
Shn3 3UTR inh: reduction of Shn3 3'UTR firefly luciferase signal, primary screen, Schnurri-3 inhibitor project, cell-based, Clone20 osteoblasts, set 2; Clone20 osteoblast Shn3 3'UTR firefly luciferase, 24 h; inhibition, % at 12.5 µM; 0.52% of 360,000 active; AID 588674, 2011;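 active = mean inhibition of at least 75% with every replicate also reaching 75%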;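 also: 0% = median of neutral control wells and 100% = pilot-screen positive control compound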
Mdm2-MdmX conf: Mdm2-MdmX complex disruptors, retested hits, confirmation, luminescence, single concentration. shares compounds with Mdm2-MdmX inh. Mdm2-MdmX binding, luminescent assay. inhibition, % at 8 µM. 55% of 10,000 active. AID 489028, 2010; in the data active = inhibition above about 40%
FLuc counter: full-length luciferase signal inhibition, confirmation, counter-screen for Mdm2/MdmX interaction inhibitor project, cell-based, single concentration, SaOS-2 | shares compounds with Mdm2-MdmX inh | SaOS-2 full-length luciferase counterscreen, luminescence | inhibition, % at 8 µM | 77% of 6,200 active | AID 504607, 2011;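 active = mean inhibition at 8 µM reaching about 37%, which flags the compound as non-specific, limit read from the data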;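 also: p53-null SaOS-2 cells with luciferase driven by a doxycycline-inducible promoter; compound on cells about two nights before reading with doxycycline added after day one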
The depositor's hits bear a star; . = not tested or not shown. A selection: hits, their analogues and other compounds. The true share with any hit is near 4%.

SMILES | Beta apoptosis | PAX8 reporter | CSC inhib | Mdm2-MdmX inh | Gli-Sufu antag | Shn3 3UTR inh | Mdm2-MdmX conf | FLuc counter
CCOc1ccc(-n2c(=O)c3c4c(sc3n(CC(=O)NCc3ccco3)c2=O)CCC4)cc1 | -2.2 | . | 1.6 | 72.8* | 3.9 | -18.4 | 0.1 | .
C/C(=N\Nc1ccc(S(N)(=O)=O)cc1[N+](=O)[O-])c1cccnc1 | 0.1 | 4.7 | 9.4 | 58.2* | 47.0 | -4.4 | 0.6 | .
N#C[C@H]1[C@@H](c2ccccc2-c2ccccc2F)[C@H](CO)N1C(=O)c1cccc(F)c1 | . | -29.3 | . | . | . | . | . | .
CCC(=O)N1CCCCN2[C@H](CO)[C@H](c3ccc(/C=C/c4ccccc4)cc3)[C@H]2C1 | . | -20.9 | . | . | . | . | . | .
O=C(C[C@@H]1C[C@H]2c3cc(NC(=O)C4CCC4)ccc3O[C@H]2[C@@H](CO)O1)NCC1CC1 | . | 6.9 | . | . | . | . | . | .
C[C@@H]1CCCCO[C@H](CN(C)Cc2ccc(C(=O)O)cc2)[C@H](C)CN([C@H](C)CO)C(=O)c2cc(NC(=O)c3ccncc3)ccc2O1 | . | 8.3 | . | . | . | . | . | .
CCc1nonc1NC(=O)c1oc2ccc(F)cc2c1C | . | -80.3 | . | -17.6 | -2.9 | -38.4 | . | .
COc1ccc(CN(C)C[C@H]2Oc3c(NS(=O)(=O)c4ccc(C)cc4)cccc3C(=O)N([C@H](C)CO)C[C@@H]2C)cc1 | . | -2.7 | . | . | . | . | . | .
C=C1C(=O)O[C@H]2[C@H]1[C@@H](O)CC(=C)[C@@H]1CC(=O)[C@@H](C)[C@H]21 | -24.5 | . | 33.6 | 60.8* | -14.3 | 72.9 | 15.1 | .
Cc1cc(N2CCN(C)CC2)ccc1NC(=O)c1c2c(nc3ccccc13)CCN(Cc1ccccc1)C2 | 98.8* | . | -13.7 | 100.3* | 49.5 | 38.5 | 99.5* | 52.0*
CCN1CCCC1CNC(=O)C1CCN(Cc2nc(-c3cccc(Br)c3)oc2C)CC1 (stereo unspecified) | 0.0 | . | . | 83.6* | 19.6 | -11.9 | 99.9* | 3.9
Cc1ccccc1S(=O)(=O)N1C[C@@H](O)COC[C@H]2O[C@H](CC(=O)N3CCN(C)CC3)CC[C@@H]21 | . | -14.9 | . | . | . | . | . | .
COc1ccc(NC(=S)N2CCC(Cc3ccccc3)CC2)cc1OC | 3.0 | 10.5 | 8.6 | 11.4 | 10.3 | 27.7 | . | .
COc1cc(OCc2ccccc2)c(C(=O)/C=C/c2ccc3c(c2)OCO3)c(OC)c1OC | -6.9 | 28.3 | 37.1 | 70.1* | 11.4 | 7.5 | 36.7 | .
COc1ccc(S(=O)(=O)Nc2cccc3ccc(O)cc23)cc1 | 8.8 | -2.4 | 59.7 | 60.1* | -4.9 | -0.2 | 57.2* | 52.1*
Oc1ccccc1C1CC(c2cccs2)=NC(c2ccc(Cl)cc2)N1 (stereo unspecified) | 38.7 | -26.1 | -3.8 | 85.0* | 1.7 | 16.0 | 85.6* | 28.5
CC(=O)N1[C@@H]2c3ccc(-c4ccccc4)c(=O)n3C[C@H]1[C@H](CO)[C@H]2C(=O)N1CCCCC1 | . | -2.1 | . | . | . | . | . | .
O=C(O)C[C@H]1C[C@H]2c3cc(NS(=O)(=O)c4ccccc4)ccc3O[C@H]2[C@H](CO)O1 | . | -8.2 | . | . | . | . | . | .
O=C(NC[C@H]1CC[C@@H]2[C@@H](CN2C(=O)C2CCOCC2)O1)c1cccnc1 | . | -9.2 | . | . | . | . | . | .
CC(NCc1ccc(OCc2ccc(Cl)cc2)cc1)C(O)c1ccccc1 (stereo unspecified) | 35.3 | 26.9 | 102.0* | 100.4* | 5.5 | 97.0* | 60.1* | 51.7*
N/C(=N\OC(=O)N1CCOCC1)c1ccc(Br)cc1 | 2.0 | -5.0 | 19.5 | 100.4* | -1.8 | -20.4 | 59.0* | 133.9*
COc1ccccc1CNC(=O)C1CCN(Cc2nc(-c3ccc(Cl)cc3)oc2C)CC1 | . | 8.2 | . | . | . | . | . | .
O=C(Nc1ccc(Cc2ccc(NC(=O)C3CC3)cc2)cc1)C1CC1 | 1.4 | 3.6 | 17.3 | 56.9* | -4.9 | 4.0 | 14.7 | .
COC(=O)C1CCCCN1C(=O)c1cc(COc2cccc3cccnc23)on1 (stereo unspecified) | -3.5 | 2.7 | -3.3 | 2.1 | 5.9 | 3.6 | . | .
Cc1cc(NC(=O)c2ccc(F)cc2F)n(-c2nc3ccccc3[nH]2)n1 | 16.3 | . | -1.3 | 65.8* | 0.8 | 19.9 | 39.8 | 29.6
SMILES | Beta apoptosis | PAX8 reporter | CSC inhib | Mdm2-MdmX inh | Gli-Sufu antag | Shn3 3UTR inh | Mdm2-MdmX conf | FLuc counter
C[C@H](CO)N1C[C@H](C)[C@@H](CN(C)S(=O)(=O)c2ccc(C(F)(F)F)cc2)OCc2ccccc2-c2ccccc2C1=O | . | 20.5 | . | . | . | . | . | .
C/C(=N\NC(=O)c1ccc2c(c1)OCCO2)c1ccccc1 | -1.9 | -134.7 | 23.5 | 71.3* | -48.8 | 4.7 | -12.9 | .
COc1cc(C(=O)N/N=C/c2ccsc2C)cc(OC)c1OC | 19.7 | . | 75.6* | 76.7* | -3.7 | 9.9 | 66.6* | 89.2*
CCN1C(=O)c2cccc3c(Cl)ccc(c23)C1=O | -4.4 | 5.3 | -16.1 | 11.3 | 1.2 | 12.8 | . | .
Cc1ccc(S(=O)(=O)Nc2ccc3c(c2)C(=O)N([C@H](C)CO)C[C@H](C)[C@@H](CN(C)Cc2ccc(C(F)(F)F)cc2)OCCCC[C@@H](C)O3)cc1 | . | 6.6 | . | . | . | . | . | .
CN1C(=O)/C(=C/c2cn(CC(=O)N3CCCCC3)c3ccccc23)c2ccccc21 | -0.2 | . | -1.9 | 52.4* | . | . | 32.2 | .
COc1ccc(-c2csc3nc(C)nc(N4CCN(C(C)=O)CC4)c23)cc1OC | -0.2 | 10.3 | 3.9 | -6.0 | 21.1 | -7.7 | . | .
C[C@H]1CCCCO[C@@H](CN(C)C(=O)NC2CCCCC2)[C@@H](C)CN([C@@H](C)CO)C(=O)c2cc(NS(=O)(=O)c3cccs3)ccc2O1 | . | 3.2 | . | . | . | . | . | .
CO[C@@H]1CN(C)C(=O)c2ccc(NC(=O)C3CC3)cc2OC[C@H](C)N(C(=O)C2CCOCC2)C[C@H]1C | . | -2.8 | . | . | . | . | . | .
CCCCCCN(C(=O)CCCCCN1C(=O)NC(c2ccc(-c3ccccc3)cc2)C(C(=O)OCc2ccccc2)=C1C)C(C(=O)NCCCC)C1CCCCC1 (stereo unspecified) | . | -6.0 | . | 16.0 | . | . | . | .
COc1cccc(-c2cc(-c3cccnc3)c(C#N)c(N)n2)c1 | 3.6 | -5.5 | -11.2 | 21.9 | -1.4 | -12.2 | . | .
COC(=O)c1cn(-c2cccc(N)c2)nn1 | . | 6.0 | . | . | . | . | . | .

High-throughput results from PubChem BioAssay.
